Measured values from PubChem BioAssay (NCATS).
Results filed as inconclusive are left out. Values without a mark were called inactive. The source made the active and inactive calls. The call rests on the fitted dose curve; in most records, active means well fitted cell-killing curve with a large enough effect; inconclusive means small, poorly fitted or top-dose-only effect; inactive means flat fitted curve, though single readings scatter.

experiment: Identifying Small Molecule Inhibitors of Pancreatic Cancer Stem Cells (A278, Adherent) (AID 1259361); settings: series mostly up to 46.1 µM; viability (% of control): at the top concentration;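 further: viability read after 48 h compound exposure; nearly all actives have a fitted effect of over 35% in size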;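 on viability (% of control): 100% = DMSO-treated cells and 0% = cell-free media-only wells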
Excerpt: Progenitor-like cancer cells, often referred to as cancer stem cells (CSC), are believed to be the drivers of therapeutic resistance and rapid recurrence. CSCs are postulated to reside in specific niches characterized by low oxygen tension, limited nutrient supply, and high redox load. Selectively targeting CSC, alone or in combination with cytotoxic agents, as a means to produce durable remissions is an appealing concept. Modeling these cells in in vitro setting is an important step in finding new therapies and/or targets. Multiple reports highlight that forcing cells in culture into 3-dimensionaly architectures (spheroids) re-establishes key progenitor-like transcriptional signatures. Pancreatic cancer is among the diseases with the most dismal outlook which is driven, largely, by recurance following front-line therapies. […] In hopes of deriving new insight into the targeting of these pancreatic CSCs we examined three established pancreatic cancer cell lines in cytotoxicity assays versus a collection of approved and investigational drugs. Importantly, we screened these lines as traditional monolayer (2D) and spheroid (3D) formats to gain an appreciation of agents with differential activity.
Multicellular tumor spheroids from Panc1, MiaPaCa-2, and the primary low-passage tissue culture line SB.06 were seeded in stem cell media (SCM) in nonadherent 6-well plates coated with hydrogel (Corning Life Sciences, Chelmsford, Mass) and pancreatic spheres generated for 14 days before screening. Cells were seeded into 1536-well solid-bottom white tissue culture treated Greiner Bio One Plates (789173-F) using a MultiDrop Combi (Thermofisher Scientific) dispenser and a small sterile cassette. One column was media alone to be used as a :"no cells" control. The plates were then covered with sterilized stainless steel gasketed lids from Kalypsys. After allowing cells to attach for 4 hours, 23 nL of test compound or control (negative control DMSO and positive control 9.2 uM Bortezomib-final) were added from a 1536-well polypropylene compound source plate to each well using a 1536 head pin tool from Kalypsys. Cells were then incubated for 48 hours at 37C, 95% relative humidity and 5% CO2. After 48 hours, plates were removed from the incubator and 3 uL of CellTiter-Glo (Promega) was added using an Aurora Flying Reagent Dispenser Bioraptor. Plates were incubated at room temperature for 10 minutes prior to reading the luminescence on the Viewlux (PerkinElmer). The relative luciferase units are used to calculate the percent activity using the activity of DMSO in the cells and no cells columns for normalization of no inhibition and full inhibition respectively.

Compound	viability (% of control)	IC50 (viability decrease)
CC(C)(C(=O)NCC(F)(F)C(F)(F)F)C(=O)N[C@@H]1C(=O)Nc2ccccc2-c2ccccc21	95.5	
NC(CO)(CO)CCc1ccc(Sc2cccc(OCc3ccccc3)c2)cc1Cl		26.4 µM (active)
COc1cc(N2CCC(N3CCN(C)CC3)CC2)ccc1Nc1ncc(Cl)c(Nc2ccccc2S(=O)(=O)C(C)C)n1		6.62 µM (active)
CC(=O)N(C)C1(c2ccccc2)CCN(CCC[C@]2(c3ccc(Cl)c(Cl)c3)CCCN(C(=O)c3ccccc3)C2)CC1		9.35 µM (active)
OC[C@H]1O[C@@H](n2cnc3c2NC=NC[C@@H]3O)C[C@H]1O		20.9 µM (active)
CN(C)Cc1ccc(-c2nc3cccc4c3n2CCNC4=O)cc1		23.5 µM (active)
CN1CCN(CCOc2cc(OC3CCOCC3)c3c(Nc4c(Cl)ccc5c4OCO5)ncnc3c2)CC1		20.9 µM (active)
CS(=O)c1ccc(-c2nc(-c3ccc(F)cc3)c(-c3ccncc3)[nH]2)cc1 (centres undefined)	87.1	
CC(C)(C)COc1ccc(-n2cc(C(=O)O)cn2)cc1C#N	107	
CO[C@H]1C=CC=C(C)C(=O)NC2=CC(=O)C(NCCN(C)C)=C(C[C@@H](C)C[C@H](OC)[C@@H](O)[C@@H](C)C=C(C)[C@@H]1OC(N)=O)C2=O		0.0059 µM (active)
COc1cc2ncnc(-n3nc(-c4ccccn4)nc3N)c2cc1OC		3.32 µM (active)
O=C(CCCCCCC(=O)Nc1ccccc1)NO		3.4 µM (active)
CC(C)[C@H](CO)Nc1nc(Nc2ccc(C(=O)O)c(Cl)c2)c2ncn(C(C)C)c2n1	114	
O=C(O)c1ccc(-c2cc3cccnc3c(-c3ccc4nonc4c3)n2)cc1	95.5	
CN(C)C1CCN(C(=O)c2ccc(NC(=O)Nc3nc(N4CCOCC4)nc(N4CCOCC4)n3)cc2)CC1		0.0148 µM (active)
COc1cccc2c1CCCC2CCCN1CCN(C2CCCCC2)CC1 (centres undefined)		16.6 µM (active)
Clc1ccc(-c2nc3sccn3c2C=NOCc2ccc(Cl)c(Cl)c2)cc1	111	
c1ccc2c(-c3cnn4cc(-c5ccc(N6CCNCC6)cc5)cnc34)ccnc2c1		23.5 µM (active)
Cc1nc(N)sc1-c1ccnc(Nc2ccc(N3CCOCC3)cc2)n1		5.9 µM (active)
CCOc1ccc(Nc2nc(-c3c(C)nc4ccccn34)cs2)cc1		0.0264 µM (active)
O=c1cc(N2CCOCC2)oc2c(-c3cccc4c3sc3ccccc34)cccc12		18.7 µM (active)
COc1ncc(-c2ccc3nccc(-c4ccnnc4)c3c2)cc1NS(=O)(=O)c1ccc(F)cc1F		0.118 µM (active)
CO[C@@H](C(=O)N1Cc2[nH]nc(NC(=O)c3ccc(N4CCN(C)CC4)cc3)c2C1)c1ccccc1		0.0935 µM (active)
CC(C)(C)C(=O)Oc1ccc2c(c1)nc(NC(=O)c1cccc([N+](=O)[O-])c1)n2CCCO		18.7 µM (active)
CC(C)(C)c1cc(C(=O)O)c(NC(=O)Nc2ccc3[nH]ncc3c2)s1	100	
O=C1C(Cl)=C(NCCN2CCOCC2)C(=O)c2ncccc21		3.32 µM (active)
Cc1ccc(F)c(NC(=O)Nc2ccc(-c3cccc4[nH]nc(N)c34)cc2)c1		26.4 µM (active)
O=C(O)CCC1CCC(c2cc(F)ccc2F)(S(=O)(=O)c2ccc(Cl)cc2)CC1 (centres undefined)	91.7	
CC1=C(/C=C/C(C)=C/C=C/C(C)=C/C(=O)Nc2ccc(O)cc2)C(C)(C)CCC1		3.32 µM (active)
